Measurements: PubChem BioAssay (NCATS)
Inconclusive results are not listed. The source made the active and inactive calls. Unless noted, calls come from the whole dose curve; as a rule, active = well fitted curve in the direction sought with a large enough effect; inconclusive = small, poorly fitted or top-dose-only effect, or another doubt; inactive = no such curve, though single readings can be large; an effect the other way counts as inactive or inconclusive.

Legend:
Furin (Homo sapiens) = Furin (Homo sapiens) (UniProt P09958); test: Furin counterscreen qHTS for Zika virus inhibitors (AID 1347149); note: nearly all actives have a fitted effect of over 70% in size; note: potency is the fitted concentration of half-maximal effect
In short: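 Fluorogenic cleavage of BOC-RVRR-AMC (2 microM final, Km ~15 µM) was monitored (ex 340, em 450 nm) at 37C after 15 min RT preincubation of 5 nM furin with compounds in HEPES pH 7.0 buffer with CaCl2 and Triton X-100. Percent inhibition was fitted to a 4-parameter Hill curve.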

[1] = Confirmatory screen GU Rhodamine qHTS for Zika virus inhibitors qHTS (AID 1347157); note: nearly all actives have a fitted effect of over 70% in size; note: potency is the fitted concentration of half-maximal effect
In short: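 Noncovalent NS2B hydrophilic domain/NS3 protease complex (25 nM final) in 10 mM Tris-HCl pH 8.0, 0.01% Tween 20, preincubated 15 min with compounds (up to 114 microM), then 1.5 microM Rhodamine110 substrate. Fluorescence change over 15 min fitted to 4-parameter Hill.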

[2] = Confirmatory screen NINDS Rhodamine qHTS for Zika virus inhibitors (AID 1347161); note: nearly all actives have a fitted effect of over 60% in size; note: potency is the fitted concentration of half-maximal effect
In short: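 Aprotinin served as in-plate control. Conditions: 25 nM linked NS2B-NS3, pH 8.0 Tris buffer, titrated compounds, 15 min preincubation and 15 min reaction with 1.5 microM Rhod110 substrate at room temperature.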

[3] = target: Estrogen receptor (Homo sapiens) (UniProt P03372); test: qHTS assay for small molecule antagonists of estrogen receptor alpha signaling (AID 588513; active = well fitted curve in the direction sought with a large enough effect in the signal ratio, with a control signal flat, not every such curve was filed as active; the % refers to the signal ratio; note: % is set by controls: 0 for no effect and ±100 for the full control effect)
In short: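 Antagonist mode: inhibition of 0.5 nM 17-beta-estradiol-driven beta-lactamase reporter in HEK 293 ER-alpha-UAS-bla cells, 18 h at 37C, CCF4 readout after 2 h at RT. Normalised to estradiol and DMSO; titration fitted to Hill.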

[4] = target: Estrogen receptor (Homo sapiens) (UniProt P03372); test: qHTS assay for small molecule agonists of estrogen receptor alpha signaling (AID 588514; calls by dose curve;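 note: 0% = vehicle only and 100% = reference agonist; nearly all actives have a fitted effect of over 70% in size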)
In short: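 Reporter-gene assay. […] controls beta-lactamase in HEK 293 GripTite cells; after 18 hrs with compound, CCF4 substrate is added for 2 hrs and fluorescence is read.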

[5] = target: Bile acid receptor (Homo sapiens) (UniProt Q96RI1); test: qHTS assay for small molecule antagonists of farnesoid X receptor signaling (AID 588526; calls by dose curve; note: % is set by controls: 0 for no effect and ±100 for the full control effect)
In short: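 Antagonist mode: titrated compounds tested against chenodeoxycholic acid stimulation (normalized to 50 uM CDCA and DMSO) in GeneBLAzer HEK293T cells for 16 h. Beta-lactamase read by CCF4 fluorescence; IC50 from Hill fits.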

[6] = qHTS assay for small molecule antagonists of peroxisome proliferator-activated receptor delta signaling (AID 588535; active = well fitted inhibition curve with a large enough effect in the signal ratio, with a control signal flat, not every such curve was filed as active; the % refers to the signal ratio;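 for max response: cells co-treated with a PPAR-delta agonist as stimulator during compound exposure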); conditions: HEK293T PPARd-UAS-bla, beta-lactamase FRET ratio, 18 h; 460 nm channel
In short: (§1)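 Cells were seeded at 4000 per well in assay medium containing 2% charcoal/dextran FBS and held 5 hrs at 37 C. Compounds were then added for 18 hrs. CCF4 substrate was applied for 2 hrs at room temperature before fluorescence reading.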

[7] = target: Peroxisome proliferator-activated receptor delta (Homo sapiens) (UniProt Q03181); test: as above
In short: as §1

[8] = target: Vitamin D3 receptor (Homo sapiens) (UniProt P11473); test: qHTS assay for small molecule antagonists of vitamin D receptor signaling (AID 588541; calls by dose curve;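 note: receptor activated by calcitriol during compound treatment; series mostly up to about 77 µM; % is set by controls: 0 for no effect and ±100 for the full control effect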)
In short: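 VDR-UAS-bla HEK293T cells in 2% charcoal-stripped FBS were stimulated with 1-alpha,25-dihydroxyvitamin D3 (3 nM final) plus compound for 16 h at 37 C. The beta-lactamase CCF4 readout was normalized to 50 nM agonist and DMSO, and Hill fits gave IC50.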

[9] = target: Vitamin D3 receptor (Homo sapiens) (UniProt P11473); test: qHTS assay for small molecule agonists of vitamin D receptor signaling (AID 588543; calls by dose curve;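 note: 0% = DMSO basal and 100% = reference agonist control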)
In short: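 Agonist-mode beta-lactamase reporter: HEK293T VDR-UAS-bla cells in charcoal-stripped 2% FBS, compound series 16 h 37 C, CCF4 2 h RT. EC50 from Hill fit, scaled against DMSO and 50 nM calcitriol control.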

[10] = qHTS assay for small molecule agonists of retinoid X receptor alpha signaling (AID 588544; calls by dose curve;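 for activation: 0% = DMSO basal wells and 100% = reference agonist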); conditions: HEK293T RXRa-UAS-bla, beta-lactamase reporter, 18 h; 530 nm emission
[11] = target: Retinoic acid receptor RXR-alpha (Homo sapiens) (UniProt P19793); test: as above
[12] = target: Thyroid hormone receptor beta (Homo sapiens) (UniProt P10828); test: qHTS assay for small molecule agonists of thyroid hormone receptor beta signaling (AID 588545; calls by dose curve;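 note: 0% = DMSO only and 100% = 10 nM T3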)
In short: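 Beta-lactamase reporter activity under TR response element control is measured in HEK 293 cells after 18 hrs compound exposure. Signal is ratiometric CCF4 fluorescence, 460/530 nm.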

[13] = qHTS assay for small molecule antagonists of retinoid X receptor alpha signaling (AID 588546; active = well fitted inhibition curve with a large enough effect in the signal ratio, with a control signal flat, not every such curve was filed as active; the % refers to the signal ratio;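 note: cells stimulated with 9-cis-retinoic acid as agonist; % is set by controls: 0 for no effect and ±100 for the full control effect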); conditions: HEK293T RXRa-UAS-bla, beta-lactamase ratio, antagonist mode; measured here: W530 green channel, cytotoxicity proxy
In short: (§2)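 Beta-lactamase reporter inhibition, read as CCF4 fluorescence ratio (ex 405, em 460/530 nm) after 2 h at RT. HEK293T UAS-bla cells, 2500/well, were stimulated with 9-cis-RA at 500 or 100 nM final alongside test compound for 18 h at 37 C.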

[14] = target: Retinoic acid receptor RXR-alpha (Homo sapiens) (UniProt P19793); test: as above; conditions: HEK293T RXRa-UAS-bla, beta-lactamase ratio, antagonist mode
In short: as §2

[15] = target: Thyroid hormone receptor beta (Homo sapiens) (UniProt P10828); test: qHTS assay for small molecule antagonists of thyroid hormone receptor beta signaling (AID 588547; active = well fitted inhibition curve with a large enough effect in the signal ratio, with a control signal flat, not every such curve was filed as active; the % refers to the signal ratio); conditions: TR-UAS-bla HEK293, beta-lactamase ratio, antagonist mode, 18 h
In short: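 TR-UAS-bla GripTite HEK293 cells in 2% charcoal/dextran FBS medium; compounds 0.59 nM to 92 uM with T3 at 0.4nM final, 18 h at 37 C. Beta-lactamase read by CCF4 fluorescence (460/530 nm); Hill fits gave IC50 and efficacy.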

[16] = qHTS assay for small molecule agonists of the antioxidant response element (ARE) signaling pathway (AID 651741; active = well fitted activation curve with a large enough effect in the signal ratio; the % refers to the signal ratio; note: % of control where 0% means no effect)
In short: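 HepG2 ARE-bla cells plated at 2,000 cells/well and incubated 5 h at 37 C/5% CO2 received 23 nL compound in DMSO. After 16 h at 37 C, LiveBLAzer B/G FRET substrate was applied for 2 h at room temperature and fluorescence read.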

[17] = qHTS assay for small molecule activators of the p53 signaling pathway (AID 651743; active = well fitted activation curve with a large enough effect in the signal ratio, not every such curve was filed as active; the % refers to the signal ratio; note: series mostly up to about 92 µM; % of control where 0% means no effect); conditions: HCT-116 p53RE-bla, beta-lactamase FRET ratio, 16 h; stronger effect = higher value
In short: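 HCT-116 p53RE-bla, 4,000 cells/well; 5 h settle; cpd/DMSO 16 h, 37 C; LiveBLAzer B/G 2 h RT; fluorescence intensity.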

[18] = qHTS assay for small molecule activators of the nuclear factor-kappa B (NF-kB) signaling pathway (AID 651749; active = well fitted activation curve with a large enough effect in the signal ratio; the % refers to the signal ratio; note: series mostly up to about 77 µM; % of control where 0% means no effect); conditions: NF-kB-bla ME-180 cells, beta-lactamase FRET ratio, 16 h; stronger effect = higher value
In short: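 Incubation lasted 16 hr at 37C in 5% CO2 after 23 nL compound addition to ME-180 NF-kB-bla cells. Activation appears as beta-lactamase-mediated FRET loss.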

[19] = qHTS assay for environmental chemicals that activate the Aryl hydrocarbon Receptor (AhR) signaling pathway (AID 651777); conditions: 1A2-DRE human hepatoma cells, luciferase, 24 h; stronger effect = higher value; note: % of control where 0% means no effect; nearly all actives have a fitted effect of over 15% in size
In short: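 Luminescence read-out: One-Glo added for 30 min at RT after 24 hr compound treatment (37 C, 5% CO2) of human hepatoma cells expressing a DRE/CYP1A2 promoter–luciferase reporter; increased signal indicates AhR activation.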

[20] = target: Peroxisome proliferator-activated receptor alpha (Homo sapiens) (UniProt Q07869); test: qHTS assay for small molecule agonists of the peroxisome proliferator-activated receptor alpha (PPARalpha) signaling pathway (AID 651778); conditions: PathHunter PPARalpha complementation, chemiluminescence, 6 h; stronger effect = higher value; note: % of control where 0% means no effect
In short: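 Enzyme-fragment complementation assay in which ligand-bound PPARalpha translocates and forms an active enzyme that generates chemiluminescence. Cells were plated overnight, exposed to compound for 6 hr at 37 C, and then given detection reagent for 60 min at room temperature.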

[21] = qHTS assay for small molecule agonists of the antioxidant response element (ARE) signaling pathway measured by Nrf2-dependant transcriptional activity (AID 720636; active = well fitted curve in the direction sought with a large enough effect in the repeat runs; an effect the other way counts as inactive or inconclusive;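 note: HepG2 cells with an ARE-driven luciferase reporter; % of control where 0% means no effect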)
In short: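 HepG2 ARE-luc reporter line, 1% dialyzed FBS; 6 hr attachment at 37 C, compound pinned in, 16 hr at 37 C/5% CO2; ONE-Glo, 30 min RT, luminescence read.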

[22] = qHTS assay for cell viability of HEK293 cells (AID 743288); conditions: ATP luminescence (CellTiter-Glo), 18 h; max response: stronger effect = lower value; note: potency is the fitted concentration of half-maximal effect; nearly all actives have a fitted effect of over 50% in size
In short: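 Total intracellular ATP, measured with a luciferase-coupled reagent, indicates the number of viable HEK293 cells. Exposure to test chemicals lasts 18 h at 37 C in 1,536-well format at 2,000 cells/well.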

[23] = qHTS assay for cell viability of the p53RE-bla HCT-116 cell line (AID 743292); note: potency is the fitted concentration of half-maximal effect; nearly all actives have a fitted effect of over 55% in size
In short: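 Luminescent ATP quantitation (CellTiter-Glo) served as the viability read-out; reagent was added after 16 h compound exposure at 37 C and read after 30 min at room temperature. Cells: p53RE-bla HCT-116, 4,000 per well.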

[24] = ZIKV-mCherry secondary qHTS for Zika virus inhibitors (AID 1347158); note: top concentration of the series differs between compounds
In short: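 After overnight seeding at 37 °C, Vero cells receive compound and then ZIKV-mCherry (MOI 1). Following 48-72 h infection, cells are fixed, counterstained with Hoechst, and imaged; percent infected cells is derived from an mCherry intensity cut-off of 450 RFU.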

[25] = tested on: Zika virus NS2B-NS3 protease (linked construct); test: 384 well plate NINDS Rhodamine confirmatory qHTS for Zika virus inhibitors (AID 1347164);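 note: fluorescence from protease cleavage of Ac-LKRR-rhodamine 110 substrate; potency is the fitted concentration of half-maximal effect; nearly all actives have a fitted effect of over 65% in size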
In short: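 Fluorescence at 485/538 nm was measured 25 minutes after adding 10 microM Ac-LKRR-Rd substrate, in the dark at room temperature. The protease (5, 30 or 60 nM final) had been preincubated ~15 minutes with compound; aprotinin as control.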

[26] = target: Nuclear receptor subfamily 1 group I member 2 (Rattus norvegicus) (UniProt Q9R1A7); test: qHTS assay for small molecule activators of the rat pregnane X receptor (rPXR) signaling pathway (AID 651751; call rule not given here; note: 0% is about no effect); conditions: rPXR reporter cells, luciferase (One-Glo), 24 h
[27] = qHTS assay for small molecule activators of the human pregnane X receptor (PXR) signaling pathway (AID 720659; call rule not given here; note: 0% is about no effect)
[28] = Tertiary RLuc qRT-PCR qHTS assay for Zika virus inhibitors (AID 1347169); note: top concentration of the series differs between compounds; % is set by controls: 0 for no effect and ±100 for the full control effect; nearly all actives have a fitted effect of over 55% in size
In short: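 Orthogonal cell-based readout: luminescence measured 1-1.5 hrs after adding live-cell Renilla substrate to Vero cells that had been infected with ZIKV-RLuc (MOI 1-2) post-compound, incubated 48-72 hrs at 37 degrees C.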

[29] = tested on: Zika virus NS2B-NS3 protease (linked); test: 384 well plate NINDS AMC confirmatory qHTS for Zika virus inhibitors (AID 1347163);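 note: linked protease at 5 30 or 60 nM final depending on run; fluorescence of AMC released from Ac-VKTGKR-AMC peptide cleaved by the protease; top concentration of the series differs between compounds; 0% = no-inhibitor control and -100% = no-enzyme control; nearly all actives have a fitted effect of over 50% in size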
In short: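 Linked protease 5/30/60 nM final; cpds up to 1 mM final, ~15 min preinc. Substrate Ac-VKTGKR-AMC 30 microM final. RT, dark, 25 min; FI ex 355/em 460; normalized to no-enzyme/no-inhibitor ctrls.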

Furin (Homo sapiens), sequence (P09958 whole entry, looked up): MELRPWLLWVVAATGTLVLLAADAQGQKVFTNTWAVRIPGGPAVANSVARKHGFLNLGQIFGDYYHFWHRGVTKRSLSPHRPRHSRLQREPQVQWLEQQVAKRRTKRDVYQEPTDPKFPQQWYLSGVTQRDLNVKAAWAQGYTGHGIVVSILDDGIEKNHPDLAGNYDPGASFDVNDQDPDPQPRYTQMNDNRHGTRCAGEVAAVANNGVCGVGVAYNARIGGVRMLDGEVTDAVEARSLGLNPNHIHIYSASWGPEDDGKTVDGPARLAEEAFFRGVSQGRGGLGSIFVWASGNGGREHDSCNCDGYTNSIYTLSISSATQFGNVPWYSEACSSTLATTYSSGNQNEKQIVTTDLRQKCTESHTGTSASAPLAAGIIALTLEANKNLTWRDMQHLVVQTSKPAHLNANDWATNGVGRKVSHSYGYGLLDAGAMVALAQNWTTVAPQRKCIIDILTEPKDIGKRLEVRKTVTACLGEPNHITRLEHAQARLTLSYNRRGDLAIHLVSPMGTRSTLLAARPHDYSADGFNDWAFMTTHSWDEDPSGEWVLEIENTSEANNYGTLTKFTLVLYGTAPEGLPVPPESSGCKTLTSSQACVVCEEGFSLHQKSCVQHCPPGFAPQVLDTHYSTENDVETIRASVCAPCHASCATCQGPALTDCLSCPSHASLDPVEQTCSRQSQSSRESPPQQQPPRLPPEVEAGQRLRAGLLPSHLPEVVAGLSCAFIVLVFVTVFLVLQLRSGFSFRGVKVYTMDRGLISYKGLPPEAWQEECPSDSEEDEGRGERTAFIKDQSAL
Thyroid hormone receptor beta (Homo sapiens), sequence (P10828 whole entry, looked up): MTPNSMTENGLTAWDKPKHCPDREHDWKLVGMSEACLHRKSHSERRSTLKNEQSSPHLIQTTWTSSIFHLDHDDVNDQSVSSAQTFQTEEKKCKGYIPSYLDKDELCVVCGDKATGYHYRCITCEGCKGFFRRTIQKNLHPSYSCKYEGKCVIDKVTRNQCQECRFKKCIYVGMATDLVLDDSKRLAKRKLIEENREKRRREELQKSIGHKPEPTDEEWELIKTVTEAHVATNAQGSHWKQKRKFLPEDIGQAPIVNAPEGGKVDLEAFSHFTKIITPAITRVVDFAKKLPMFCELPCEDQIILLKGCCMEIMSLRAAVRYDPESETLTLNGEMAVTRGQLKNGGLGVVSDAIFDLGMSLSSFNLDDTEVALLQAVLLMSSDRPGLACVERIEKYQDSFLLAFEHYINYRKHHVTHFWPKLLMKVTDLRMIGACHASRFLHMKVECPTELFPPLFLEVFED
Estrogen receptor (Homo sapiens), sequence (P03372 whole entry, looked up): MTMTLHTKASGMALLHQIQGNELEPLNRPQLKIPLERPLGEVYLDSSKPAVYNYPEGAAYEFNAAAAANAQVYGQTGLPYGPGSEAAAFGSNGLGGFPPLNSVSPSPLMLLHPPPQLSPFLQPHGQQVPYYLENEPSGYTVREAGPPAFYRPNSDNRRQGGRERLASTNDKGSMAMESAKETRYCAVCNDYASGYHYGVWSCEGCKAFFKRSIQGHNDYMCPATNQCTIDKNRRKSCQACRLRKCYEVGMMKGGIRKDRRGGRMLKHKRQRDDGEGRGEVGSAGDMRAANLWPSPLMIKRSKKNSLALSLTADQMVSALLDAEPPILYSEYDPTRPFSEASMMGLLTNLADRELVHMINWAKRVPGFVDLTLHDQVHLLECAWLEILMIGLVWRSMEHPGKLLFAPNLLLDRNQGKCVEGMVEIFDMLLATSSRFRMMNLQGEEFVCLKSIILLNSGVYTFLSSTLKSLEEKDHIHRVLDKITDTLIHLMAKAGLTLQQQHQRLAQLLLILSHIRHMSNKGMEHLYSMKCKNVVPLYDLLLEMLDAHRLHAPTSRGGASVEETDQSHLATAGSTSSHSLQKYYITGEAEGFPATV
Retinoic acid receptor RXR-alpha (Homo sapiens), sequence (P19793 whole entry, looked up): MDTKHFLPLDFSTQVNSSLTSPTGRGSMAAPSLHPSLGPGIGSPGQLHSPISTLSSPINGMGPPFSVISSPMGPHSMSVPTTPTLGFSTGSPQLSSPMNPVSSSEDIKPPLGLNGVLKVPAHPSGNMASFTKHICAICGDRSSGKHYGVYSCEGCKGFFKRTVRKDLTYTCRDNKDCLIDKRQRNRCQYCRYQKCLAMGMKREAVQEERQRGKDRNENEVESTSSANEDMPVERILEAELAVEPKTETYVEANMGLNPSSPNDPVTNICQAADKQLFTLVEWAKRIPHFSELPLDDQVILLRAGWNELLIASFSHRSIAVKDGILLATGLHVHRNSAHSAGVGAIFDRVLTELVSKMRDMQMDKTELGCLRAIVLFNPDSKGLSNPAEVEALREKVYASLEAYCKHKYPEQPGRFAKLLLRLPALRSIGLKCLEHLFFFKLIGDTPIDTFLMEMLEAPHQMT
Vitamin D3 receptor (Homo sapiens), sequence (P11473 whole entry, looked up): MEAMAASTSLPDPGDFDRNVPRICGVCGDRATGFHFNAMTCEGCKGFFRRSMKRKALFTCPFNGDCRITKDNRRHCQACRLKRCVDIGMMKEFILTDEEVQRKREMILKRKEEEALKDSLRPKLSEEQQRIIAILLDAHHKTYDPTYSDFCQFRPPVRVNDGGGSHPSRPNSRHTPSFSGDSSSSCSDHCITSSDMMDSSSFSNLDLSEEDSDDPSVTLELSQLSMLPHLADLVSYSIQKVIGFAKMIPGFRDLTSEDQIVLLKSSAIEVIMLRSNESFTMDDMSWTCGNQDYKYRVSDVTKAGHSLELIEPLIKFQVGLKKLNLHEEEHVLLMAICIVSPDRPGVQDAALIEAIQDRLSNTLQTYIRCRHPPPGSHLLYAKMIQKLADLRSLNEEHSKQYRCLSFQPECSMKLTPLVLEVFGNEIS
Bile acid receptor (Homo sapiens), sequence (Q96RI1 whole entry, looked up): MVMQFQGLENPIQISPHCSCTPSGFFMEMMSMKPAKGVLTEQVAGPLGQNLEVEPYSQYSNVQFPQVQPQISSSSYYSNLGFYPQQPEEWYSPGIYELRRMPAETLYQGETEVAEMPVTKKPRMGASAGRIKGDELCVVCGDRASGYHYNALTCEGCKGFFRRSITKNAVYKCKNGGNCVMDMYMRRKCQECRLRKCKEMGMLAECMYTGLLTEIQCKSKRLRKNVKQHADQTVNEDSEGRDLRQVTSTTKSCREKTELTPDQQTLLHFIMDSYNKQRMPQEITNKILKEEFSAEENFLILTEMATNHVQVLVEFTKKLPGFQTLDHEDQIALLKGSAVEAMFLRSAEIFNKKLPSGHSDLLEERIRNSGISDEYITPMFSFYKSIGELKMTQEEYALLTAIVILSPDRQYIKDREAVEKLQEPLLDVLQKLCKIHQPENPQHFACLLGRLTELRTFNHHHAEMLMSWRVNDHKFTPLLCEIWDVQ
Nuclear receptor subfamily 1 group I member 2 (Rattus norvegicus), sequence (Q9R1A7 whole entry, looked up): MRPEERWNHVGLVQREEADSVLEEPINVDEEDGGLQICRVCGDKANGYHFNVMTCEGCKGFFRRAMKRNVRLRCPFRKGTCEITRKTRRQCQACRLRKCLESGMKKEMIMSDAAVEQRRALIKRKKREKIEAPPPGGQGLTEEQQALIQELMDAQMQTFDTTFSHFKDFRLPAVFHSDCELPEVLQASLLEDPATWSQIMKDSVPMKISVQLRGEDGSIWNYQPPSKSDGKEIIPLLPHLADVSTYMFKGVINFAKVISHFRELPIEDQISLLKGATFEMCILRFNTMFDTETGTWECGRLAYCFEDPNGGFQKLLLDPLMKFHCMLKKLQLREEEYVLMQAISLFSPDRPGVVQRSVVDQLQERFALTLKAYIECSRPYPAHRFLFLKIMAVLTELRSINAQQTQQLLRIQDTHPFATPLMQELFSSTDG
Peroxisome proliferator-activated receptor alpha (Homo sapiens), sequence (Q07869 whole entry, looked up, the tested form may be a part): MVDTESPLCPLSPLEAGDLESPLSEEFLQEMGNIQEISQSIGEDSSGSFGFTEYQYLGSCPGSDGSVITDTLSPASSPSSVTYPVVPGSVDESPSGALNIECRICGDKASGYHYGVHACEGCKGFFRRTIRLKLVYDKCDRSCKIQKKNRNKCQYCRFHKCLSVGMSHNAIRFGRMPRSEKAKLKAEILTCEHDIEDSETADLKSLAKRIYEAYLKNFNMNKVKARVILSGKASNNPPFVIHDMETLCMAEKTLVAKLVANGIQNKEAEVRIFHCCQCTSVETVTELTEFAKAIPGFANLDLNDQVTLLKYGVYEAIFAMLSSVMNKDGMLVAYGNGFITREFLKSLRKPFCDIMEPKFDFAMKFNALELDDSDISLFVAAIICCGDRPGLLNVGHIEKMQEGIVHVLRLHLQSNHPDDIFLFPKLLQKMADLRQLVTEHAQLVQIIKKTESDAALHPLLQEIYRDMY
Peroxisome proliferator-activated receptor delta (Homo sapiens), sequence (Q03181 whole entry, looked up): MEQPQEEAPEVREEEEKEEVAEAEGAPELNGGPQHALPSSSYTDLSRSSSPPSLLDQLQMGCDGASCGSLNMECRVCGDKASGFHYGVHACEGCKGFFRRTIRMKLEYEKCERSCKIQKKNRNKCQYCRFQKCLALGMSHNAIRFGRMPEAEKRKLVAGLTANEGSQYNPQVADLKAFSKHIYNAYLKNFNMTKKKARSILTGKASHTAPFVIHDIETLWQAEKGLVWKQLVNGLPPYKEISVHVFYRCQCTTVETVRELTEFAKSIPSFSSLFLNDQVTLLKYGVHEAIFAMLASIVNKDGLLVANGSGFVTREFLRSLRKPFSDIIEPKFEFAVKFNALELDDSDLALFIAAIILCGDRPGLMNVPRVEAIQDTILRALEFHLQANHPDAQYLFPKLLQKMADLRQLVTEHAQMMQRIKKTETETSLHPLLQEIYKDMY

CCc1ccc(S(=O)(=O)Nc2cc3c(C(=O)OCc4ccccc4)c(C)oc3c3ccccc23)cc1
inactive: Potency (Furin (Homo sapiens)) | Potency [1] | Potency [2]

CCN(Cc1cccc(S(=O)(=O)O)c1)c1ccc(C(=C2C=CC(=[N+](CC)Cc3cccc(S(=O)(=O)O)c3)C=C2)c2ccccc2S(=O)(=O)[O-])cc1
active: Potency [22] 35.5 µM | Potency [23] 31.6 µM | Potency [1] 3.55 µM | Potency [2] 3.55 µM | Potency [25] 14.1 µM
inactive: Potency [3] | outcome [4] | outcome [5] | outcome [7] | Potency [8] | outcome [9] | outcome [11] | outcome [12] | max response [14] 8.56% | activity change % (negative = inhibition) [15] -4.53% | Potency [16] | activation [17] 1.38% | activation [18] 1.84% | activation [19] -6.97% | max response [20] -9.68% | outcome [21] | Potency (Furin (Homo sapiens)) | Potency [24] | max response [26] -11% | outcome [27]
-7.12%: max response [10]
-15.8%: max response [6]
-12.5%: max response [13]

Cc1ccc(NC(=O)CSc2ncccc2C(=O)Oc2ccccc2Cl)cc1Cl
inactive: Potency (Furin (Homo sapiens)) | Potency [1] | Potency [2]

O=C(OCC#CCSc1nnc(-c2cc3ccccc3cc2O)o1)c1ccc(F)cc1
active: Potency (Furin (Homo sapiens)) 83.5 µM
inactive: Potency [1] | Potency [2]

Cc1cn2c(=O)cc(COC(=O)c3ccc(NC(=O)c4ccc(C(C)(C)C)cc4)cc3)nc2s1
inactive: Potency [1] | Potency [2] | Potency [28]
active: Potency (Furin (Homo sapiens)) 46.9 µM

Cc1cc(NC(=O)c2ccc(Cl)c(Cl)c2)ccc1-c1cc2ccccc2oc1=O
inactive: Potency [29] | Potency [28]
active: Potency (Furin (Homo sapiens)) 66.3 µM | Potency [1] 44.7 µM | Potency [2] 31.6 µM

COC(=O)c1ccc([C@H]2Nc3ccc(S(=O)(=O)Nc4ccc(C)cc4)cc3[C@H]3C=CC[C@H]32)cc1
active: Potency [1] 25.1 µM | Potency [2] 17.8 µM | Potency [25] 100 µM
inactive: Potency (Furin (Homo sapiens)) | Potency [24] | Potency [28]

COc1ccc(S(=O)(=O)c2c(Nc3c(C)cccc3C)sc(C(=O)c3ccc4c(c3)OCO4)c2N)cc1
inactive: Potency [1] | Potency [2]
active: Potency (Furin (Homo sapiens)) 23.5 µM
